This is a sample that favours compounds with a hit; in the whole collection about 6% have one here.
D3 ag: qHTS of D3 Dopamine Receptor Agonist: qHTS; D(3) dopamine receptor (Homo sapiens), P35462; max activation, %; D3R DiscoveRx beta-arrestin cells, luminescence, 90 min; 410,000 compounds, 0.58% hits; AID 652048, 2013; in the data active = max activation above about 30%; note: 0% is about no effect
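Agonist mode: compounds and dopamine controls were applied to plated cells for 90 min at 37 degrees C after an overnight attachment at 1500 cells/well. Luminescent read-out followed 30 - 60 minutes at room temperature with DiscoveRx detection reagent.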
DRD3 antagonist: qHTS of D3 Dopamine Receptor Antagonist: qHTS. D(3) dopamine receptor (Homo sapiens), P35462. D3R cells, DiscoveRx beta-arrestin luminescence, antagonist mode; hits give low values. max response, negative = inhibition, %. 360,000 compounds, 2.5% hits. AID 652054, 2013; in the data active = max response below about -50%; inconclusive = no clear call, values can overlap the other calls; note: % is set by controls: 0 for no effect and ±100 for the full control effect
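Cells expressing the human receptor were seeded at 1500 cells/well, incubated overnight at 37 degrees C in 5% CO2, then exposed to library compounds with dopamine controls for 90 minutes at 37 degrees C before luminescent detection.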
D1 PAM: Potentiators of Human D1 Dopamine Receptor: qHTS; D(1A) dopamine receptor (Homo sapiens), P21728; HEK293 TREx D1 cells, calcium flux, dopamine EC20 potentiation; potentiation, % at 10 µM; 360,000 compounds, 0.036% hits; AID 504651, 2011; in the data active = potentiation above about 30%; note: 0% is about no effect
Target sequence (P21728 whole entry, looked up): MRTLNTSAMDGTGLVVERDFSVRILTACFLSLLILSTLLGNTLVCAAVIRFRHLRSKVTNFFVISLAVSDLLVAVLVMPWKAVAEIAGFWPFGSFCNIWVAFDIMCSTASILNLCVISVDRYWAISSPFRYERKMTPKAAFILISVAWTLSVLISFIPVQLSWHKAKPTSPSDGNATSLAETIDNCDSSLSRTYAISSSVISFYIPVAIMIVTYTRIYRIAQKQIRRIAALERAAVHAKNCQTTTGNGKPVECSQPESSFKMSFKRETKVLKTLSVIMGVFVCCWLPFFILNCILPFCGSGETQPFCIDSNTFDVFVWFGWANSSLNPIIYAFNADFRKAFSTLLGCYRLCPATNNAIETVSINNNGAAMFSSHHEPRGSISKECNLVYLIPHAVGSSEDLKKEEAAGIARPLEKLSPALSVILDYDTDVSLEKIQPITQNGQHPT
D1 agonist: Allosteric Agonists of the Human D1 Dopamine Receptor: qHTS | 360,000 compounds, 1% hits | activation, % at 2 µM | D(1A) dopamine receptor (Homo sapiens), P21728 | AID 504660, 2011 | HEK293 T-REx D1 cells, calcium flux, agonist mode; in the data active = activation above about 30%; note: 0% is about no effect
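Agonism was scored from calcium flux recorded over 180 s (1 read/s) after pintool compound addition, following a 10-cycle baseline. Cells were inducible force-coupled HEK293 TREx D1, plated overnight at 30 C and loaded with no-wash calcium dye.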
D1 antag: Antagonist of Human D 1 Dopamine Receptor: qHTS; D(1A) dopamine receptor (Homo sapiens), P21728; HEK293 TREx D1 cells, calcium flux, dopamine EC80; hits give low values; activity change, negative = inhibition, % at 10 µM; 360,000 compounds, 3.2% hits; AID 504652, 2011; in the data active = activity change below about -30%; note: % is set by controls: 0 for no effect and ±100 for the full control effect
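Antagonism measured as reduced calcium response to an EC80 dopamine addition following 180 s compound pre-read; cells were inducible HEK293 Trex D1 plated overnight at 30 C, read kinetically at 1 cycle/sec.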
Numbers without * were called inactive; u = inconclusive; x = no result given.

SMILES	D3 ag	DRD3 antagonist	D1 PAM	D1 agonist	D1 antag
C/C=C(\C)C(=O)OC1C(C)=C2C(C1OC(=O)CCCCC)C(C)(OC(C)=O)CC(OC(=O)CCC)C1(O)C2OC(=O)C1(C)O (stereo not drawn)	x	x	-10	109*	-31*
CCCCCCN1CCN(c2ccccc2Cl)CC1	2	-115*	-7	1	-4
C#CC(C)(O)CC (stereo not drawn)	-2	x	x	x	x
COc1ccc2c(c1)/C(=C/c1cnc[nH]1)C(=O)N2	22	23	-2	1	-34*
CCn1nc(-c2cccs2)nc2c(=O)n(C)c(=O)nc1-2	-16	-81*	2	2	2
CCOC(=O)c1cc2cc(OC)ccc2n1C1CCN(Cc2ccccc2)CC1	-10	-89*	x	x	x
O=[N+]([O-])c1ccc(N2CCCCCC2)c2nonc12	-4	-12	6	526*	6
COC(=O)C(Cc1ccc(N(CCCl)CCCl)cc1)N=Cc1ccccc1O (stereo not drawn)	-8	u	-12	7	-40*
C(CCc1nn[nH]n1)CCc1nn[nH]n1	1	12	-2	5	-37*
O=C(N=Nc1c(O)[nH]c(=O)[nH]c1=O)C1COc2ccccc2O1 (stereo not drawn)	2	10	-10	2	-37*
COc1cccc(CN2CCN(Cc3cccc(F)c3)CC2)c1	-20	0	3	-4	-22
COc1ccc(C(c2nnnn2-c2c(C)cccc2C)N2CCC3(CC2)C(=O)NCN3c2ccccc2)cc1 (stereo not drawn)	-8	-54*	x	x	x
O=S1(=O)N(CCN2CC=C(c3c[nH]c4cc(F)ccc34)CC2)c2cccc3c2N1CCC3	-92	-101*	-8	1	-41*
CN(C)CCCCCCN(C)C (tested in a mixture with another compound)	8	x	x	x	x
O=c1[nH]c(=O)n(Cc2ccc(F)cc2)c(O)c1C=NCCN1CCCCC1	0	-15	1	3	-4
C[C@H](O)[C@H]1CC[C@H]2[C@@H]3CCC4=CC(=O)CC[C@]4(C)[C@H]3CC[C@]12C	-13	0	-4	24	-33*
C=CCn1c(O)c(C=Nc2ccc(F)cc2)c(=O)[nH]c1=O	-5	-11	-11	-1	-10
Cc1cccc(N2C(=O)/C(=C/c3ccc(N4CCN(C)CC4)o3)C(=O)NC2=S)c1C	-10	-23	2	68*	6
C[C@@H](N)C(=O)c1ccccc1	-4	x	x	x	x
CC(C)=CCN1CC[C@@]2(C)c3cc(O)ccc3C[C@@H]1[C@@H]2C	-24	x	x	x	x
N#Cc1nn(-c2c(Cl)cc(C(F)(F)F)cc2Cl)c(N)c1S(=O)C(F)(F)F (stereo not drawn)	14	x	x	x	x
O=C(CCl)c1ccc(Cl)cc1Cl	-11	x	x	x	x
O=C(Cc1ccccc1)N1CCN(C2CCCC2)CC1	-4	-72*	3	4	-2
CC1(C)CN=C(Nc2ccc(F)c(Cl)c2)S1	-3	-2	5	34*	2
CCCCCc1cc(O)c2c(c1)OC(C)(C)c1ccc(C)cc1-2	-16	x	x	x	x
SMILES	D3 ag	DRD3 antagonist	D1 PAM	D1 agonist	D1 antag
N#CC(C#N)=Cc1ccc(O)c(O)c1	7	32	6	2	-3
Cc1ccccc1N1C(=O)NC(=O)/C(=C/c2ccc(N3CCOCC3)o2)C1=O	-12	-7	-1	14	-1
COC(=O)C1=C(c2ccc(C(C)=O)cc2)C[C@@H]2CC[C@H]1N2C(=O)NC(C)C	9	4	-7	-1	-91*
COc1ccc(CN2C(=O)NC(=O)/C(=C/c3ccc([N+](=O)[O-])s3)C2=O)cc1	18	-2	0	9	1
COc1cccc(C(=O)C2CCCN(Cc3ccc(F)cc3)C2)c1 (stereo not drawn)	-24	-56*	0	2	-5
CCCN1CCC[C@H](c2cccc(O)c2)C1	121*	16	-2	1	5
Cc1cccc(-n2c(O)c(/C=C/C=Nc3ccccc3)c(=O)[nH]c2=O)c1	-6	-24	2	34*	-1
Cc1ccc(/C=C2\C(=O)NC(=S)N(c3ccc(F)cc3)C2=O)o1	0	-22	5	9	-15
CC/C(=C\C=C\[C@@H]1C=C[C@@H]2CCC[C@H]2[C@@H]1C(=O)c1ccc[nH]1)[C@@H]1O[C@@H]([C@@H](C)C(=O)O)CC[C@@H]1C	3	9	-7	29	-60*
CNC(=S)N1CCn2cccc2C1c1cccnc1 (stereo not drawn)	-13	-4	2	3	-33*
COC(=O)C1=C(c2ccc(S(C)(=O)=O)cc2)C[C@@H]2CC[C@H]1N2C(=O)N1CCC(O)CC1	33*	17	x	x	x
CC[C@H]1[C@@H]2C[C@H]3[C@@H]4N(C)c5ccccc5[C@]45C[C@@H](C2[C@H]5O)N3[C@@H]1O (stereo partly drawn)	-25	x	x	x	x
CC(Cc1ccccc1)[n+]1cc(/N=C(\[O-])Nc2ccccc2)on1 (stereo not drawn)	1	-54*	-4	0	x
CN1CCC(N(C)c2nc(-c3ccc([N+](=O)[O-])cc3)nc3ccccc23)CC1	-13	-27	-3	37*	-7
CCOc1ccc(CN(CCc2ccc3c(c2)OCO3)Cc2ccc(OC)c(Br)c2)cc1	-9	x	-2	9	-21
CC(=O)OC1(c2ccccc2)CCN(CCc2ccccc2)CC1	-11	x	x	x	x
Cc1ccc(CN2C3CCCC2CC(NC(=S)NCc2ccccc2)C3)cc1 (stereo not drawn)	-19	-94*	2	34*	-75*
CN1C(=O)[C@@H](NC(=O)c2cc3ccccc3[nH]2)N=C(c2ccccc2)c2ccccc21	8	x	x	x	x
O=C1CCCCC1CN1CCCCC1 (stereo not drawn)	-7	x	x	x	x
O=C(Nc1ccc(Cl)cc1C(=O)c1ccccc1)c1ccco1	-4	-22	-5	5	-33*
CCC1(c2cnc[nH]2)Cc2ccccc2C1	-17	x	x	x	x
COc1cc(OC)c(OC)cc1CNCCc1ccc(OC)c(OC)c1	-12	-29	-1	2	-4
COc1cc(OC)c(OC)cc1CN1CCN(C(=O)COc2ccc3ccccc3c2)CC1	-20	0	-3	0	28
COc1ccc(CCN)cc1OC	4	12	5	18	6
COc1ccc(CC(=O)N2CCN(C)CC2)cc1OC	-3	-71*	-6	-2	3
SMILES	D3 ag	DRD3 antagonist	D1 PAM	D1 agonist	D1 antag
CC(Cc1ccccc1)NC(N)=O (stereo not drawn)	-10	-5	0	1	-8
C1=C(c2ccccc2)CCNC1	-36	-52*	-12	3	-29
COc1ccccc1N1CCN(Cc2ccc(Cl)cc2Cl)CC1	-29	-85*	0	2	-2
CN1C(=O)C(=Cc2ccc(N3CCOCC3)o2)C(=O)N(C)C1=O	-3	13	-2	45*	15
COC(=O)C1=C(c2ccc(OCc3ccccc3)cc2)C[C@@H]2CC[C@H]1N2C(=O)NCCCc1ccccc1	-9	-51*	-3	18	18
Cc1cccc(N2CCN(CCc3ccccc3)CC2)c1C	20	-68*	-11	39*	-51*
CN1CCN=C(c2ccccc2)c2cc(Cl)ccc21	-1	x	x	x	x
Cc1cccc(OCC(=O)N2CCN(Cc3ccc4c(c3)OCO4)CC2)c1	-4	u	-4	2	-21
